Results taken from PubChem BioAssay (Tox21).
Inconclusive results are not listed. Unmarked numbers belong to inactive results. Calls of active or inactive are those of the source. Unless noted, calls follow the shape of the dose curve; as a rule, active = well fitted cell-killing curve with a large enough effect in the repeat runs; inconclusive = weak or mixed curves, or effect the other way; inactive = no such curve, though single readings can be large or run the other way.

Tested on: not listed separately
Assay: qHTS assay to identify small molecule agonists of the estrogen receptor alpha (ER-alpha) signaling pathway in the presence of an antagonist - cell viability counter screen (AID 1259386);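 also: cells exposed to compounds for 22 h at 37 °C before the viability read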; also: potency is read from the fitted curve at half-maximal effect
Details: VM7Luc4E2 viability, CellTiter-Fluor fluorescence, 22 h; series mostly up to 92.4 µM; activity change, negative = cytotoxicity: at the top concentration
How it was run: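 In this counter screen, compound effects on VM7Luc4E2 viability were tested in the presence of the antagonist ICI-182,780 at 10.0nM final. Compounds were dosed at 15 concentrations, exposure lasted 22hr, and the CellTiter-Fluor signal was read.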
% is scaled to controls: 0 for no effect and ±100 for the full control effect.
Also: nearly all actives have a fitted effect of over 30% in size.

SMILES	activity change, negative = cytotoxicity	Potency
C=CCc1cc(S(=O)(=O)c2ccc(O)c(CC=C)c2)ccc1O	-11.8%	–
C/C(=C\c1ccc(C(=O)O)cc1)c1ccc2c(c1)C(C)(C)CCC2(C)C	-1.01% [at 42.5 µM]	–
CCN(CC)c1ccc(C=O)c(O)c1	-13.9%	–
Oc1ccc2c(c1)CCC2	-0.588%	–
Cc1ccc(S(=O)(=O)C(I)I)cc1	–	68.6 µM (active)
CC(C)(c1ccc(Oc2ccc(N)cc2)cc1)c1ccc(Oc2ccc(N)cc2)cc1	–	54.5 µM (active)
CN1CCN(c2ccccc2/C=C2\SCCN(c3ccc(Cl)c(Cl)c3)C2=O)CC1	–	68.6 µM (active)
O=C1CCC/C=C\CCCCCCCCCC1	1.89%	–
CCCCCc1ccc(O)cc1	-5.57%	–
COc1cccc(-c2ccc(/C=C\CN3CCCCCC3)cc2Cl)c1	-0.471%	–
CCOC(=O)[C@H](C)O	-0.217%	–
Cc1ccc(Cl)c(N)c1Cl	-4.02%	–
Nc1c(Br)cc([N+](=O)[O-])cc1Br	-4.51%	–
c1ccc(-c2ccccc2-c2ccccc2)cc1	0.641%	–
COc1cc([C@@H]2c3cc4c(cc3[C@@H](O[C@@H]3O[C@@H]5CO[C@@H](C)O[C@H]5[C@H](O)[C@H]3O)[C@H]3COC(=O)[C@H]23)OCO4)cc(OC)c1O	-0.708%	–
CCOC(=O)C1=NN(c2ccc(Cl)cc2Cl)C(C)(C(=O)OCC)C1 (configuration not stated)	-2.03%	–
CCCCCCCC/C=C\CCCCCCCC(=O)N(CCO)CCO	-4.34%	–
CCCCC/C=C\C=C\C(=O)OCC	-1.38%	–
CCN(CC)c1ccc(N=Nc2ccccc2)cc1	–	30.6 µM (active)
S=C1NC=NC2N=CNC12 (configuration not stated)	0.552%	–
CCCCCCCCCC[N+](C)(CCCCCCCCCC)CCC[Si](OC)(OC)OC	-3.83%	–
CCOc1ccc([N+](=O)[O-])cc1	-7.89%	–
O=C(N[C@H](CO)[C@H](O)c1ccc([N+](=O)[O-])cc1)C(Cl)Cl	5.1%	–
CCN(CC)c1ccc(C=O)cc1	0.601%	–
Cc1ccc2nc(-c3ccc(N)cc3)sc2c1S(=O)(=O)O	-9.91% [at 42.5 µM]	–

Target: Progesterone receptor (Homo sapiens) (UniProt P06401)
Assay: qHTS assay to identify small molecule agonists of the progesterone receptor (PR) signaling pathway (AID 1346784; calls by dose curve)
Details: PR-UAS-bla HEK293T, beta-lactamase FRET ratio, 16 h; series mostly up to 92.4 µM; activation: at the top concentration
How it was run: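 Seed PR-UAS-bla HEK 293T cells (2% charcoal-stripped FBS), incubate 6 hr at 37C; add compounds in DMSO, 16 hr at 37C; add LiveBLAzer B/G substrate, 2 hr RT; read fluorescence intensity.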

Sequence of Progesterone receptor (Homo sapiens) (P06401 whole entry, looked up): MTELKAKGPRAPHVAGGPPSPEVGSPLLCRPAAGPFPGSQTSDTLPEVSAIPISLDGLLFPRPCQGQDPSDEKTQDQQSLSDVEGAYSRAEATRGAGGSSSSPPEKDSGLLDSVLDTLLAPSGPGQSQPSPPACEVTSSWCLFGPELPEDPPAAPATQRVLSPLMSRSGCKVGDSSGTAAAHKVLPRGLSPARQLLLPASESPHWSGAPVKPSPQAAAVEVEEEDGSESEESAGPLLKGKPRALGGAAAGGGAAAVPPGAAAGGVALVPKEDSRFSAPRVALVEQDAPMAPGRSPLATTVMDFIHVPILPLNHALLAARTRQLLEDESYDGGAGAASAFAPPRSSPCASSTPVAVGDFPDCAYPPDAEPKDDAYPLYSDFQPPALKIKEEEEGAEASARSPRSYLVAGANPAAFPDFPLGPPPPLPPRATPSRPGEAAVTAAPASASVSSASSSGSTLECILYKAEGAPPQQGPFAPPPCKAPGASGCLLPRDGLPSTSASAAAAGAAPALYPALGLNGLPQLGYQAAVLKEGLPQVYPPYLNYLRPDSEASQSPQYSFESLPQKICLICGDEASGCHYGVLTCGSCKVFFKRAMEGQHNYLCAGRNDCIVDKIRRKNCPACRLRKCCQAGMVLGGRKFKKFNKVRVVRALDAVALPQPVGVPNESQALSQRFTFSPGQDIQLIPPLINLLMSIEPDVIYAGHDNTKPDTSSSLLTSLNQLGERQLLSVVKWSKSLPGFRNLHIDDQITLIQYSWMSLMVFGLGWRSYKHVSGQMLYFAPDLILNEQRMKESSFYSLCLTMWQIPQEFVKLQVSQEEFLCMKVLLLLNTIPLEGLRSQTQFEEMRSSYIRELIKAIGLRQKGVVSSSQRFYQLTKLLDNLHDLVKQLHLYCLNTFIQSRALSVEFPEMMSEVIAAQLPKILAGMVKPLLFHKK

SMILES	activation
C=CCc1cc(S(=O)(=O)c2ccc(O)c(CC=C)c2)ccc1O	-6.43%
C/C(=C\c1ccc(C(=O)O)cc1)c1ccc2c(c1)C(C)(C)CCC2(C)C	0.543% [at 42.5 µM]
CCN(CC)c1ccc(C=O)c(O)c1	3.18%
CC(C)(c1ccc(Oc2ccc(N)cc2)cc1)c1ccc(Oc2ccc(N)cc2)cc1	-1.73%
CC(Cc1ccc(O)c(O)c1)C(C)Cc1ccc(O)c(O)c1 (configuration not stated)	0.597%
O=C1CCC/C=C\CCCCCCCCCC1	-2.25%
CCCCCc1ccc(O)cc1	-0.139%
COc1cccc(-c2ccc(/C=C\CN3CCCCCC3)cc2Cl)c1	1.28%
CCOC(=O)[C@H](C)O	0.0195%
CC(C)(C)c1cc(CCC(=O)OCCSCCOC(=O)CCc2cc(C(C)(C)C)c(O)c(C(C)(C)C)c2)cc(C(C)(C)C)c1O	-0.764% [at 42.5 µM]
Nc1c(Br)cc([N+](=O)[O-])cc1Br	0.296%
COc1cc([C@@H]2c3cc4c(cc3[C@@H](O[C@@H]3O[C@@H]5CO[C@@H](C)O[C@H]5[C@H](O)[C@H]3O)[C@H]3COC(=O)[C@H]23)OCO4)cc(OC)c1O	-11.8%
CCOC(=O)C1=NN(c2ccc(Cl)cc2Cl)C(C)(C(=O)OCC)C1 (configuration not stated)	6.16%
CCCCCCCC/C=C\CCCCCCCC(=O)N(CCO)CCO	3.32%
CC(C)=CCC[C@H](C)CC=O	-0.298%
CCCCC/C=C\C=C\C(=O)OCC	0.432%
S=C1NC=NC2N=CNC12 (configuration not stated)	-5.32%
O=[N+]([O-])c1ccc(O)c2ncccc12	-11.4% [at 42.5 µM]
CCCCCCCCCC[N+](C)(CCCCCCCCCC)CCC[Si](OC)(OC)OC	-4.41%
O=C(N[C@H](CO)[C@H](O)c1ccc([N+](=O)[O-])cc1)C(Cl)Cl	-2.85%
O=c1[nH]cccc1O	-3.28%
CCN(CC)c1ccc(C=O)cc1	2.28%
